# Experimental data published in the supplement of paper PMC10037445.
# Over roughly 2,900 compounds, “NF-kB SEAP reporter activity, fold change vs agonist alone” has its median near 0.99; the highest 2% begin near 2.6. The sample holds the highest values, similar compounds and a random draw of the others, so the mix is not that of the screen.
# Legend:
# [1] = system: RAW-Dual; assay: NF-kB SEAP reporter activity, fold change vs agonist alone; cytotoxicity flag (confluency mask): not cytotoxic; higher = enhanced NF-kB activity
# Outline: (§1)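 After 50 nL of library stock was delivered by pin tool to RAW-Dual macrophages (50,000 cells/well, DMEM, 384-well plates), a PRR agonist was added 1 h later and the plates were kept at 37 °C, 5% CO2. Twenty hours later, IRF was read from supernatant by QuantiLuc luminescence and NF-κB by QuantiBlue absorbance at 620 nm. Reporter activity is stated as fold change over agonist-alone wells. Wells with IncuCyte confluency under 70% of agonist controls in both mask sets were counted as cytotoxic.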
# [2] = system: RAW-Dual; assay: NF-kB SEAP reporter activity, fold change vs agonist alone; higher = enhanced NF-kB activity
# Outline: as §1
# [3] = system: RAW-Dual; assay: NF-kB SEAP reporter activity, fold change vs agonist alone; cytotoxicity flag (confluency mask): cytotoxic (confluency <70% of control); higher = enhanced NF-kB activity
# Outline: as §1
# [4] = agonist: ODN 1826 (TLR9) 0.5 ug/mL
# [5] = agonist: Pam2CSK4 (TLR2/6) 0.1 ug/mL
# [6] = agonist: Pam3CSK4 (TLR2/1) 0.1 ug/mL
# [7] = library stock concentration (final ~1000-fold dilution): 10 mM, cytotoxicity flag (confluency mask): not cytotoxic, agonist: Imiquimod (TLR7) […]
# [8] = library stock concentration (final ~1000-fold dilution): 10 mM, cytotoxicity flag (confluency mask): not cytotoxic, agonist: MPLA (TLR4) […]
# [9] = library stock concentration (final ~1000-fold dilution): 10 mM water, cytotoxicity flag (confluency mask): not cytotoxic, agonist: MPLA (TLR4) […]
# [10] = library stock concentration (final ~1000-fold dilution): 10 mM, cytotoxicity flag (confluency mask): cytotoxic (confluency <70% of control), agonist: Imiquimod (TLR7) […]
# [11] = library stock concentration (final ~1000-fold dilution): 10 mM, cytotoxicity flag (confluency mask): cytotoxic (confluency <70% of control), agonist: MPLA (TLR4) […]
structure (smiles),measurement,setting,value
Cc1c(C(=O)Nc2ccc(N3CC(C)OC(C)C3)nc2)cccc1-c1ccc(OC(F)(F)F)cc1 (stereo not given) (library stock concentration (final ~1000-fold dilution): 10 mM),NF-kB SEAP reporter activity,[1]; agonist: LPS (TLR4) 0.1 ug/mL,1.13
same,NF-kB SEAP reporter activity,[1]; [4],1.35
same,NF-kB SEAP reporter activity,[1]; [5],0.839
same,NF-kB SEAP reporter activity,[1]; [6],1.12
Cc1c(C(=O)Nc2ccc(N3CC(C)OC(C)C3)nc2)cccc1-c1ccc(OC(F)(F)F)cc1 (stereo not given),NF-kB SEAP reporter activity,[2]; [7],0.808
same,NF-kB SEAP reporter activity,[2]; [8],0.657
N=C(N)NCCN1CCCCCCC1.O=S(=O)(O)O (library stock concentration (final ~1000-fold dilution): 10 mM water),NF-kB SEAP reporter activity,[1]; agonist: LPS (TLR4) 0.1 ug/mL,1.13
same,NF-kB SEAP reporter activity,[1]; [4],1.05
same,NF-kB SEAP reporter activity,[1]; [5],1.06
same,NF-kB SEAP reporter activity,[1]; [6],0.972
N=C(N)NCCN1CCCCCCC1.O=S(=O)(O)O,NF-kB SEAP reporter activity,[2]; [9],1.05
CC1CC(=O)Nc2cccc(-c3ccc4c(c3)c(-c3cnn(C)c3)nn4C)c2N1 (stereo not given),NF-kB SEAP reporter activity,[2]; [7],1.46
same,NF-kB SEAP reporter activity,[2]; [8],2.15
CC1CC(=O)Nc2cccc(-c3ccc4c(c3)c(-c3cnn(C)c3)nn4C)c2N1 (stereo not given) (library stock concentration (final ~1000-fold dilution): 10 mM),NF-kB SEAP reporter activity,[1]; agonist: LPS (TLR4) 0.1 ug/mL,3.26
same,NF-kB SEAP reporter activity,[1]; [4],2.08
same,NF-kB SEAP reporter activity,[1]; [5],0.673
same,NF-kB SEAP reporter activity,[1]; [6],1.28
Cc1nc[nH]c1CN1CCc2c(c3ccccc3n2C)C1=O.Cl (library stock concentration (final ~1000-fold dilution): 2 mM water),NF-kB SEAP reporter activity,[1]; agonist: LPS (TLR4) 0.1 ug/mL,1.14
same,NF-kB SEAP reporter activity,[1]; [4],1.09
same,NF-kB SEAP reporter activity,[1]; [5],1.15
same,NF-kB SEAP reporter activity,[1]; [6],0.961
Cc1nc[nH]c1CN1CCc2c(c3ccccc3n2C)C1=O.Cl,NF-kB SEAP reporter activity,"[2]; library stock concentration (final ~1000-fold dilution): 2 mM water, cytotoxicity flag (confluency mask): not cytotoxic, agonist: MPLA (TLR4) […]",1.06
NC(CSCCCO)C(=O)O (stereo not given),NF-kB SEAP reporter activity,"[2]; library stock concentration (final ~1000-fold dilution): 10 mM water, cytotoxicity flag (confluency mask): not cytotoxic, agonist: Imiquimod (TLR7) […]",0.937
same,NF-kB SEAP reporter activity,[2]; [9],1.04
NC(CSCCCO)C(=O)O (stereo not given) (library stock concentration (final ~1000-fold dilution): 10 mM water),NF-kB SEAP reporter activity,[1]; agonist: LPS (TLR4) 0.1 ug/mL,1.11
same,NF-kB SEAP reporter activity,[1]; [4],1.09
same,NF-kB SEAP reporter activity,[1]; [5],1.22
same,NF-kB SEAP reporter activity,[1]; [6],1.09
C=CC1(C)CC(OC(=O)CSC(C)(C)CNC(=O)C(N)C(C)C)C2(C)C(C)CCC3(CCC(=O)C32)C(C)C1O.Cl (stereo not given) (library stock concentration (final ~1000-fold dilution): 10 mM),NF-kB SEAP reporter activity,[1]; agonist: LPS (TLR4) 0.1 ug/mL,1.22
same,NF-kB SEAP reporter activity,[1]; [4],0.971
same,NF-kB SEAP reporter activity,[1]; [5],0.669
same,NF-kB SEAP reporter activity,[1]; [6],0.845
C=CC1(C)CC(OC(=O)CSC(C)(C)CNC(=O)C(N)C(C)C)C2(C)C(C)CCC3(CCC(=O)C32)C(C)C1O.Cl (stereo not given),NF-kB SEAP reporter activity,[2]; [7],0.86
same,NF-kB SEAP reporter activity,[2]; [8],1.25
CCCCCCCCCCCCCCCC(=O)NC(CCSC)C(=O)NCC(=O)NC(Cc1ccc(O)cc1)C(=O)NC(CCC(N)=O)C(=O)NC(CCCCN)C(=O)NC(CCCCN)C(=O)NC(CC(C)C)C(=O)NC(CCCNC(=N)N)C(=O)NC(CO)C(=O)NC(CCSC)C(=O)NC(C(=O)NC(CC(=O)O)C(=O)NC(CCCCN)C(=O)NC(Cc1ccc(O)cc1)C(=O)NC(CCCNC(=N)N)C(=O)NC(CC(C)C)C(=O)O)C(C)O (stereo not given),NF-kB SEAP reporter activity,[2]; [10],1.02
same,NF-kB SEAP reporter activity,[2]; [11],1.02
CCCCCCCCCCCCCCCC(=O)NC(CCSC)C(=O)NCC(=O)NC(Cc1ccc(O)cc1)C(=O)NC(CCC(N)=O)C(=O)NC(CCCCN)C(=O)NC(CCCCN)C(=O)NC(CC(C)C)C(=O)NC(CCCNC(=N)N)C(=O)NC(CO)C(=O)NC(CCSC)C(=O)NC(C(=O)NC(CC(=O)O)C(=O)NC(CCCCN)C(=O)NC(Cc1ccc(O)cc1)C(=O)NC(CCCNC(=N)N)C(=O)NC(CC(C)C)C(=O)O)C(C)O (stereo not given) (library stock concentration (final ~1000-fold dilution): 10 mM),NF-kB SEAP reporter activity,[3]; agonist: LPS (TLR4) 0.1 ug/mL,0.885
same,NF-kB SEAP reporter activity,[3]; [4],0.714
same,NF-kB SEAP reporter activity,[3]; [5],0.614
same,NF-kB SEAP reporter activity,[3]; [6],0.68
COc1ccc(Oc2cc(NCCC(F)(F)F)c3ncc(-c4ccc(C(=O)NC5CC5)c(C)c4)n3n2)c(F)c1F (library stock concentration (final ~1000-fold dilution): 10 mM),NF-kB SEAP reporter activity,[1]; agonist: LPS (TLR4) 0.1 ug/mL,2.44
same,NF-kB SEAP reporter activity,[1]; [4],1.78
same,NF-kB SEAP reporter activity,[1]; [5],0.636
same,NF-kB SEAP reporter activity,[1]; [6],0.913
COc1ccc(Oc2cc(NCCC(F)(F)F)c3ncc(-c4ccc(C(=O)NC5CC5)c(C)c4)n3n2)c(F)c1F,NF-kB SEAP reporter activity,[2]; [7],1.19
same,NF-kB SEAP reporter activity,[2]; [8],1.32
COc1cccc(CCc2ccccc2OCC(CN(C)C)OC(=O)CCC(=O)O)c1.Cl (stereo not given) (library stock concentration (final ~1000-fold dilution): 10 mM),NF-kB SEAP reporter activity,[1]; agonist: LPS (TLR4) 0.1 ug/mL,1.33
same,NF-kB SEAP reporter activity,[1]; [4],0.733
same,NF-kB SEAP reporter activity,[1]; [5],1.03
same,NF-kB SEAP reporter activity,[1]; [6],0.924
COc1cccc(CCc2ccccc2OCC(CN(C)C)OC(=O)CCC(=O)O)c1.Cl (stereo not given),NF-kB SEAP reporter activity,[2]; [7],1.22
same,NF-kB SEAP reporter activity,[2]; [8],1.03
Cc1cc(Cl)ccc1OCCCC(=O)NO,NF-kB SEAP reporter activity,[2]; [7],1.35
same,NF-kB SEAP reporter activity,[2]; [8],1.31
Cc1cc(C)cc(C(=O)NOCCCCCC(=O)NO)c1,NF-kB SEAP reporter activity,[2]; [10],1.41
same,NF-kB SEAP reporter activity,[2]; [11],2.74
Cc1cc(Cl)ccc1OCCCC(=O)NO (library stock concentration (final ~1000-fold dilution): 10 mM),NF-kB SEAP reporter activity,[1]; agonist: LPS (TLR4) 0.1 ug/mL,1.51
same,NF-kB SEAP reporter activity,[1]; [4],0.823
same,NF-kB SEAP reporter activity,[1]; [5],0.939
same,NF-kB SEAP reporter activity,[1]; [6],0.726
Cc1cc(C)cc(C(=O)NOCCCCCC(=O)NO)c1 (library stock concentration (final ~1000-fold dilution): 10 mM),NF-kB SEAP reporter activity,[3]; agonist: LPS (TLR4) 0.1 ug/mL,5.28
same,NF-kB SEAP reporter activity,[3]; [4],2.33
same,NF-kB SEAP reporter activity,[3]; [5],0.935
same,NF-kB SEAP reporter activity,[3]; [6],1.43
CNC(C)C(=O)NC1CN(C(=O)CC(C)C)CCC2CCC(C(=O)NC(c3ccccc3)c3ccccc3)N2C1=O (stereo not given),NF-kB SEAP reporter activity,[2]; [7],0.948
same,NF-kB SEAP reporter activity,[2]; [8],0.82
CNC(C)C(=O)NC1CN(C(=O)CC(C)C)CCC2CCC(C(=O)NC(c3ccccc3)c3ccccc3)N2C1=O (stereo not given) (library stock concentration (final ~1000-fold dilution): 10 mM),NF-kB SEAP reporter activity,[1]; agonist: LPS (TLR4) 0.1 ug/mL,0.854
same,NF-kB SEAP reporter activity,[1]; [4],1.1
same,NF-kB SEAP reporter activity,[1]; [5],0.925
same,NF-kB SEAP reporter activity,[1]; [6],1.08
